Targets with a hit are over-represented here; the source holds about 8,800 in all. About 0.5% of all pairs of compound and target were hits. Values without a mark were called inactive.
Experiments:
Test in all cases: log2 fold change, soluble protein after heating vs DMSO (PISA); higher = thermal stabilisation; K562 lysate, 10 uM; active = over 0.2 and 3.5 SD of the protein, either way, in both replicates (recomputed)
[1] = compound: NCC(=O)Nc1ccc(-n2nc(C(F)(F)F)cc2-c2ccc3c(ccc4ccccc43)c2)cc1
Method in brief: (§1)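 Values give the log-two fold change in thermal stability against solvent controls, from duplicates. Crude K562 extract at 1 mg/mL protein, made by dounce homogenisation in PBS pH 7.4 with 1 mM MgCl2, was treated with 10 μM compound for 30 min. After 3 min heating across 48°C-58°C, aliquots were pooled, adjusted to 0.5% NP-40 at 4°C and centrifuged at 21,000xg for 90 min. The supernatant was measured by TMTpro 16plex LC-MS/MS with channel sums equalised.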

vorinostat = compound: O=C(CCCCCCC(=O)Nc1ccccc1)NO [vorinostat]
Method in brief: as §1

silmitasertib = compound: O=C(O)c1ccc2c(c1)nc(Nc1cccc(Cl)c1)c1ccncc12 [silmitasertib]
Method in brief: as §1

[2] = compound: O=C1NC(=O)C(c2cnc3ccccn23)=C1c1cn2c3c(cc(F)cc13)CN(C(=O)N1CCCCC1)CC2
Method in brief: as §1

entospletinib = compound: c1cn2cc(-c3ccc4cn[nH]c4c3)nc(Nc3ccc(N4CCOCC4)cc3)c2n1 [entospletinib]
Method in brief: as §1

Sequence of UniProt Q9H9A6 (Q9H9A6 whole entry, looked up): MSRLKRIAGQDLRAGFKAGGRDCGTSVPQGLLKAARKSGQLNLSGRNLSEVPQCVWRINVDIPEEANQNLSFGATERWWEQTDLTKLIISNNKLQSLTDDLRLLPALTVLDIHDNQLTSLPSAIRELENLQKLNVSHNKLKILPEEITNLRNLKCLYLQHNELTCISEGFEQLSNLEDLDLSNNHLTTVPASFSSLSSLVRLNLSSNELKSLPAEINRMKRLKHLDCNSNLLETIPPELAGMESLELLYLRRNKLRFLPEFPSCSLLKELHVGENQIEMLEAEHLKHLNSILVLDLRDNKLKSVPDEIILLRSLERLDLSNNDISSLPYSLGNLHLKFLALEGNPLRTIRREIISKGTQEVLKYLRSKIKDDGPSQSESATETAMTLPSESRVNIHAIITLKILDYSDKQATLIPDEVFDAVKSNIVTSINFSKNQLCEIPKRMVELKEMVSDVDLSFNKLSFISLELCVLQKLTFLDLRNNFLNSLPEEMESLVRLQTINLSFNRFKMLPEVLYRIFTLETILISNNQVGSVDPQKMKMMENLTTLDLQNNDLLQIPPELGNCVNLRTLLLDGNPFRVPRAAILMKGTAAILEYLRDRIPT
Sequence of UniProt P45984 (P45984 whole entry, looked up): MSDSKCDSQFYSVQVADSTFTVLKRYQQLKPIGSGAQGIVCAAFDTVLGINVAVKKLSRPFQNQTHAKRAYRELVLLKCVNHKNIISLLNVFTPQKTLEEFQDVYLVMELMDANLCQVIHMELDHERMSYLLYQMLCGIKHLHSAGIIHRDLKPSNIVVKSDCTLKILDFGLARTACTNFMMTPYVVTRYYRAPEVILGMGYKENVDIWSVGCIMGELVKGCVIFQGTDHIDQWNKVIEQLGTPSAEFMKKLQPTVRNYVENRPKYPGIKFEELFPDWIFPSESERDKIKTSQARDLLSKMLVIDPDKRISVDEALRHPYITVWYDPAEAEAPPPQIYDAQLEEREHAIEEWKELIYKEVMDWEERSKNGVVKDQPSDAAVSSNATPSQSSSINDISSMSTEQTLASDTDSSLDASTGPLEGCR
Sequence of UniProt P52732 (P52732 whole entry, looked up): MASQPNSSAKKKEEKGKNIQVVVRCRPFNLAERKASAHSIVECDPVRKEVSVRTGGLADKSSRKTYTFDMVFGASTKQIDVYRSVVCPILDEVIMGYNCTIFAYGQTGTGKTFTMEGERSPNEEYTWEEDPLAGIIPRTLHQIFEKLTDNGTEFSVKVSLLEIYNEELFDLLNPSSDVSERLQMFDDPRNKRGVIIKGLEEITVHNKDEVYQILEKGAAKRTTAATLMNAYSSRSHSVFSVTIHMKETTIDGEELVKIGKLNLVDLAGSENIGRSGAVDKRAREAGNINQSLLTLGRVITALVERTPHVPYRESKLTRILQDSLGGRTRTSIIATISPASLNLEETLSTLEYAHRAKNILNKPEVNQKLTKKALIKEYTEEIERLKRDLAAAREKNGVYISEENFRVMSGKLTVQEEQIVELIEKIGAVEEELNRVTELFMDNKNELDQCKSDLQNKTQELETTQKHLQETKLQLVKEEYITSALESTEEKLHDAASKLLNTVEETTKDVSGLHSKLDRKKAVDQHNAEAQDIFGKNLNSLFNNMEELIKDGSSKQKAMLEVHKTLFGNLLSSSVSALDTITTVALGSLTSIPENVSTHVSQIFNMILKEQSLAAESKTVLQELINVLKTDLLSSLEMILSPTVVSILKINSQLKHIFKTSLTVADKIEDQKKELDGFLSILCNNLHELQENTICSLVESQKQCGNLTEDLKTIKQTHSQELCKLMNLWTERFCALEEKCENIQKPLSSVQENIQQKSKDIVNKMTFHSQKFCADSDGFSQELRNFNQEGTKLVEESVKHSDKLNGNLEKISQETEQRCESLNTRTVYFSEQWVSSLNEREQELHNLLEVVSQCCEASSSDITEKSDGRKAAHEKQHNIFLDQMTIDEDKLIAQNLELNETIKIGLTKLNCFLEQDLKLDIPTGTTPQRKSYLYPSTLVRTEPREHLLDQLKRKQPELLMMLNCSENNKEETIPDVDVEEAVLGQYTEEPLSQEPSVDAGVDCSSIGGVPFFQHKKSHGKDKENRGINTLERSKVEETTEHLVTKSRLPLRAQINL
Sequence of UniProt P07948 (P07948 whole entry, looked up): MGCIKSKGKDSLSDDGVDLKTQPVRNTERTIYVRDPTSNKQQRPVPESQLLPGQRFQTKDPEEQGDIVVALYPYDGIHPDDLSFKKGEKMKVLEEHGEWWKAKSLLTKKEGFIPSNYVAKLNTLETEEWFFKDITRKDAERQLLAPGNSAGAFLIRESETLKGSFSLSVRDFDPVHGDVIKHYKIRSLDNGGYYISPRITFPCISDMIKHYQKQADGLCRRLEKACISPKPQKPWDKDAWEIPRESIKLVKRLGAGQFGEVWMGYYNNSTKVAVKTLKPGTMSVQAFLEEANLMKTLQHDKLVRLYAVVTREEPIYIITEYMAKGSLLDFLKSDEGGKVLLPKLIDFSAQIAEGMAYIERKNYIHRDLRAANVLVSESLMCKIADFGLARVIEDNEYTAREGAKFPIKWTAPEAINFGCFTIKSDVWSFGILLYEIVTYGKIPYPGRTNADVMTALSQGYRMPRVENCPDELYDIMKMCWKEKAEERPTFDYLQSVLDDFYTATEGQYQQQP
Sequence of UniProt Q99661 (Q99661 whole entry, looked up): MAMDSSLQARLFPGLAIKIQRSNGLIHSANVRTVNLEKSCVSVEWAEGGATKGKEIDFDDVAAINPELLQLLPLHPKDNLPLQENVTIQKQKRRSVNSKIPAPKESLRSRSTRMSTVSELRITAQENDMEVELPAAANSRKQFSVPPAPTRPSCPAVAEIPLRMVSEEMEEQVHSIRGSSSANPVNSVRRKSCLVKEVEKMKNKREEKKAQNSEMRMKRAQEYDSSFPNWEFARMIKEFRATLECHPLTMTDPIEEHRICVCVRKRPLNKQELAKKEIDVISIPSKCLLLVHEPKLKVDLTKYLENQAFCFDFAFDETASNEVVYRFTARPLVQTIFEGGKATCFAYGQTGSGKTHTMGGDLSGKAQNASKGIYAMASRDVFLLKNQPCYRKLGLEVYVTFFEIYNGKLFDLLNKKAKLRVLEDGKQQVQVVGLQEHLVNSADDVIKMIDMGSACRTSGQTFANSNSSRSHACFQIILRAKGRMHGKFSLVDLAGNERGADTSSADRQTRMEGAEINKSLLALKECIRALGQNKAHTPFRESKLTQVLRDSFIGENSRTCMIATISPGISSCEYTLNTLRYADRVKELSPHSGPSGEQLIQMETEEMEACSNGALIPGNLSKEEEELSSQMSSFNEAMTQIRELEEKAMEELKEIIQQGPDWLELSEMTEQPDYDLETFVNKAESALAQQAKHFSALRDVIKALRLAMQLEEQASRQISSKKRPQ
Sequence of UniProt Q9Y6X9 (Q9Y6X9 whole entry, looked up): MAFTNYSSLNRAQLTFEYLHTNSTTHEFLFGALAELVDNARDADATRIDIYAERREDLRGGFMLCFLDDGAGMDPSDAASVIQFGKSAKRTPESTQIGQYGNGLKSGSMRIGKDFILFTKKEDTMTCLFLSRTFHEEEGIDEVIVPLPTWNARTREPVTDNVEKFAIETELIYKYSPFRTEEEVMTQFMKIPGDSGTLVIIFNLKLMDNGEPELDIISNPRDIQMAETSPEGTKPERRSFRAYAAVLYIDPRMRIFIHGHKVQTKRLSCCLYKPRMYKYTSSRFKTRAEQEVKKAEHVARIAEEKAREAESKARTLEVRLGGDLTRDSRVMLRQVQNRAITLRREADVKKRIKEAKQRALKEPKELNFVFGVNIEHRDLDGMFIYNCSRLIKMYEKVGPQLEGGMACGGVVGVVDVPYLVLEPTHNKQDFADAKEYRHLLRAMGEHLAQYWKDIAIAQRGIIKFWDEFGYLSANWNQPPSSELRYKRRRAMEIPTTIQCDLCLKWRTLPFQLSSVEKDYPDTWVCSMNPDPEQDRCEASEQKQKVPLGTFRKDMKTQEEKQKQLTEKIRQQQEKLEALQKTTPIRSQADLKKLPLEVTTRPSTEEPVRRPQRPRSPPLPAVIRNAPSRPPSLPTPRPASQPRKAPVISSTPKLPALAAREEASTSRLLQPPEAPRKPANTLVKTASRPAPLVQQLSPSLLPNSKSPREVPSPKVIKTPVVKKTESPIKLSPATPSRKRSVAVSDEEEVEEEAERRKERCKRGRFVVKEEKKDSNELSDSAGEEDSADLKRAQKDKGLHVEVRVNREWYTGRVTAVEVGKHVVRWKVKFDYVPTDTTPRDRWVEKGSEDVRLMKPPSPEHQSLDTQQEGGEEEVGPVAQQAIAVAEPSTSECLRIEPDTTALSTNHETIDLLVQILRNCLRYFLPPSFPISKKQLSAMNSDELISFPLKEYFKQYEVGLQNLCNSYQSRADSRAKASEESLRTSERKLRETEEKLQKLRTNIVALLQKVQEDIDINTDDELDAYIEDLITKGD
Sequence of UniProt Q00987 (Q00987 whole entry, looked up): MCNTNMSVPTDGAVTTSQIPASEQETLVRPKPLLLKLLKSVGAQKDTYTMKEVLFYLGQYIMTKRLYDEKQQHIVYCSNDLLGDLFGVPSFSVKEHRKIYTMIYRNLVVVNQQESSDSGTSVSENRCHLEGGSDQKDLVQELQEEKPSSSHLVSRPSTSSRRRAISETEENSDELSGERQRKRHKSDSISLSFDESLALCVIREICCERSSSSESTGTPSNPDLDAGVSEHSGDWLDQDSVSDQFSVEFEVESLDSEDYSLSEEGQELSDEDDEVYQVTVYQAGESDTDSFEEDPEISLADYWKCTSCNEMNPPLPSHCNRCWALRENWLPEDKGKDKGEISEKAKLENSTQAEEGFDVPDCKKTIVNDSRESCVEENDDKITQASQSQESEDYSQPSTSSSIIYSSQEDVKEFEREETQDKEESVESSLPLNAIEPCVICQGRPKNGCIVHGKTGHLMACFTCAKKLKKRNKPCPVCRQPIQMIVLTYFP
Sequence of UniProt Q13015 (Q13015 whole entry, looked up): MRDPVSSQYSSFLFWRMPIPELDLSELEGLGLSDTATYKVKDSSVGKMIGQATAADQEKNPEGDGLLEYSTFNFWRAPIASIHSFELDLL

Target | log2 fold change [1] | log2 fold change (vorinostat) | log2 fold change (silmitasertib) | log2 fold change [2] | log2 fold change (entospletinib)
MEX3A (UniProt A1L020) | -0.106 |  |  |  | 
MBLAC2 (UniProt Q68D91) | -0.1 | 0.084 | -0.015 | -0.074 | -0.011
KIF4A (UniProt O95239) | -0.017 | -0.445 (active) | 0.017 | 0.013 | 0.001
KIF21A isoform 5 (UniProt Q7Z4S6) | 0.005 | -0.239 (active) | -0.004 | 0.007 | -0.058
KSR1 (UniProt Q8IVT5) | 0.029 | -0.49 (active) | 0.081 | 0.031 | -0.025
LIG3 (UniProt P49916) | -0.061 | -0.411 (active) | 0.018 | -0.012 | -0.004
LRRC40 (UniProt Q9H9A6) | -0.005 | -0.315 (active) | 0.027 | -0.043 | 0.02
LBR (UniProt Q14739) | -0.121 | 0.17 | -0.001 | -0.076 | -0.009
MLLT11 (UniProt Q13015) | 0.08 | 0.104 | -0.203 | -0.016 | 0.034
LSG1 (UniProt Q9H089) | -0.074 | -0.052 | 0.043 | 0.096 | 0.139
MAPK9 (UniProt P45984) | -0.008 | -0.129 | 0.037 | -0.004 | 0
MINDY1 isoform 3 (UniProt Q8N5J2) | -0.097 | -0.186 | 0.144 | 0.166 | -0.052
MDM2 isoform 11 (UniProt Q00987) | -0.137 | -0.062 | 0 | -0.039 | 
LDAH isoform 2 (UniProt Q9H6V9) | -0.017 | -0.13 | 0.064 | 0.033 | -0.029
KIF2C (UniProt Q99661) | 0.003 | -0.464 (active) | 0.028 | 0.012 | 0.024
MORC2 (UniProt Q9Y6X9) | 0.014 | -0.328 (active) | 0.103 | -0.015 | 0.013
LYN (UniProt P07948) | 0.025 | -0.305 | -0.058 | -0.108 | 0.149
MBTPS1 (UniProt Q14703) | 0.17 | 0.116 | -0.023 | -0.044 | 0.094
LYAR (UniProt Q9NX58) | 0.011 | 0.109 | 0.005 | 0.001 | 0.014
LLGL1 (UniProt Q15334) | 0.078 | -0.524 (active) | 0.077 | -0.046 | 0.042
MRPL35 (UniProt Q9NZE8) | -0.229 | -0.159 | 0.04 | 0.013 | 
MPP1 (UniProt Q00013) | 0.012 | -0.297 (active) | 0.02 | 0.024 | 0.007
MLXIP (UniProt Q9HAP2) | 0.037 | -0.314 (active) | 0.026 | 0.079 | 0.03
MARK1 (UniProt Q9P0L2) | 0.017 | -0.225 | 0.485 (active) | -0.059 | 0.049
MAD2L1BP isoform 3 (UniProt Q15013) | -0.026 | -0.299 (active) | -0.019 | 0.008 | 0
MCMBP isoform 2 (UniProt Q9BTE3) | -0.153 | -0.413 | -0.092 | 0.064 | -0.654
LZTR1 (UniProt Q8N653) | -0.022 | -0.472 (active) | 0.005 | 0.013 | 0.055

Target | log2 fold change [1] | log2 fold change (vorinostat) | log2 fold change (silmitasertib) | log2 fold change [2] | log2 fold change (entospletinib)
MAP1S (UniProt Q66K74) | 0.006 | -0.242 (active) | -0.004 | -0.025 | 0.01
KPNA2 (UniProt P52292) | -0.014 | -0.376 (active) | 0.018 | 0.009 | 0.019
MFF isoform 2 (UniProt Q9GZY8) | 0.003 | 0.17 | -0.048 | 0.029 | -0.055
MIF4GD isoform 3 (UniProt A9UHW6) | 0.008 | -0.232 (active) | 0.018 | -0.012 | -0.032
MAP4 isoform 5 (UniProt P27816) | 0.001 | 0.359 | 0.074 | 0.087 | 0.063
KIF15 (UniProt Q9NS87) | 0.017 | -0.136 | 0.02 | 0.004 | -0.024
KLHL12 isoform 2 (UniProt Q53G59) | 0.135 | -0.108 | 0.024 | 0.003 | 
LRPPRC (UniProt H7C3W8) | 0.792 |  |  |  | 
MAP2K4 isoform 2 (UniProt P45985) | -0.119 | -0.216 | 0.023 | 0.013 | 0.028
MON2 isoform 5 (UniProt Q7Z3U7) | 0.021 | -0.525 (active) | 0.021 | 0 | 0.005
MED17 (UniProt Q9NVC6) | -0.051 | -0.392 (active) | -0.008 | -0.006 | 0.083
MITD1 (UniProt Q8WV92) | 0.01 | 0.255 (active) | -0.051 | -0.079 | -0.024
MAT2B (UniProt Q9NZL9) | 0.019 | 0.103 | 0.005 | 0.021 | 0.024
LSM11 (UniProt P83369) | 0.233 | -0.027 | 0.194 | 0.014 | -0.02
MAPK14 isoform 2 (UniProt Q16539) | -0.06 | -0.328 | 0.291 | -0.092 | -0.015
KIF11 (UniProt P52732) | -0.013 | -0.252 (active) | 0.016 | -0.033 | 0.001
MAP4 (UniProt E7EVA0) | -0.044 | 0.025 | 0.028 | 0.079 | -0.025
LRPPRC (UniProt P42704) | -0.004 | -0.259 (active) | 0.072 | 0.023 | 0.035
MORF4L1 isoform 2 (UniProt Q9UBU8) | 0.013 | 0.058 | -0.002 | 0.015 | 0.018
MINK1 (UniProt Q8N4C8) | -0.02 | -0.205 | -0.109 | 0.043 | 0.182
MAP3K4 (UniProt Q9Y6R4) | -0.025 | -0.524 (active) | 0.229 | -0.025 | -0.045
MARK3 (UniProt P27448) | -0.035 | -0.069 | 0.445 (active) | 0.035 | 0.036
LPIN1 isoform 7 (UniProt Q14693) | 0.052 | -0.489 (active) | -0.014 | 0.004 | -0.193
LARS (UniProt Q9P2J5) | -0.021 | -0.399 (active) | 0.052 | -0.003 | 0.012
MICU2 (UniProt Q8IYU8) | 0.012 | -0.179 | 0.031 | -0.009 | -0.089
LAS1L (UniProt Q9Y4W2) | -0.008 | -0.397 (active) | 0.01 | -0.018 | -0.075
MAP2K5 (UniProt Q13163) | -0.111 | -0.293 | -0.123 | 0.023 | 0.065

From the supplement of paper PMC10849652
